From PubChem BioAssay (Tox21)
A number with no mark means an inactive call. The source made the active and inactive calls. The call rests on the fitted dose curve; in most records, active means well fitted curve in the direction sought with a large enough effect in the repeat runs; inconclusive means weak or mixed curves; inactive means flat fitted curve, though single readings scatter.

Test: qHTS assay to test for compound auto fluorescence at 460 nm (blue) in HepG2 cell free culture (AID 720685)
Conditions: Cell-free culture medium, blue autofluorescence 405/460 nm; series mostly up to 91.3 µM
Text: U.S. Tox21 Program National Center for Advancing Translational Sciences [NCATS] NIH Chemical Genomics Center [NCGC] U.S. Environmental Protection Agency [EPA] National Institutes of Environmental Health Sciences [NIEHS] National Toxicology Program [NTP] U.S. Food and Drug Administration [FDA] Tox21 Assay Overview: Compound auto fluorescence often interferes with screening of the compound library against various biological targets and signaling pathways. Some of these compounds may have fluorophoric properties. Such properties may interfere with the assay outputs resulting in false positives and/or negatives. To decrease such complications and ensure the compound activities are relevant in terms of biological response, the Tox21 10K compound library was screened for auto fluorescence. From the fluorophores used as reporter signals in our screening assays, the auto fluorescence equivalencies of compounds against three fluorophores have been evaluated: Triamterene, Fluorescein and Rose Bengal sodium for blue, green and red fluorescence, respectively. The fluorescence intensities were measured using Excitation/Emission wavelengths at 405/460nm, 485/535nm and 540/590nm for blue, green and red labels, respectively. This assay includes the blue fluorescence data.
Tox21 Assay Protocol Summary: 5 uL of culture medium (MEM containing 10% FBS) per well was dispensed into black wall/clear bottom 1536-well plates using a Multidrop Combi Dispenser (ThermoFisher Scientific, Waltham, MA). After 23 nL compound or DMSO vehicle was transferred into assay plate by a pintool work station (Kalypsys, San Diego, CA), fluorescence intensities in the assay plates were measured by an Envision (PerkinElmer, Shelton, CT) plate reader using three labels for measuring blue, green and red fluorescence at […] 460, 535 and 590nm respectively.
On the % scale 0 is the no-effect control and ±100 the full control effect.

Row | SMILES | outcome | fluorescence, % of fluorescent control
1 | CC(C)CCCC(C)CC=O (stereo not given) | inactive | –
2 | COc1ccc(N=Nc2cc(C)c(N=Nc3ccc(S(=O)(=O)O)cc3)cc2OC)cc1 | inactive | –
3 | O=C(/C=C/c1ccccc1)NCCO | inactive | –
4 | NC(=O)NNC(N)=O | inactive | –
5 | Cc1oc(=O)oc1CN1CCN(c2cc3c(cc2F)c(=O)c(C(=O)O)c2n3C(C)S2)CC1 (stereo not given) | inactive | –
6 | C=CCCCCCCCCCCC | – | 0.0228% [at 3.72 µM]
7 | OC[C@@H](O)[C@H](O)[C@@H](O)[C@@H](O)CO | inactive | –
8 | CC1(N)CCC(C(C)(C)N)CC1 (stereo not given) | inactive | –
9 | C=C[C@@H](C)CCC=C(C)C | inactive | –
10 | COc1cc2c(Nc3ccc(Br)cc3F)ncnc2cc1OCC1CCN(C)CC1 | inactive | –
11 | CCOC(=O)OCC/C(SC(=O)OCC)=C(\C)N(C=O)Cc1cnc(C)nc1N | inactive | –
12 | CCCCC/C=C/CC(=O)OC | inactive | –
13 | O=C(COCCOCCOCC(=O)Nc1c(I)cc(I)c(C(=O)O)c1I)Nc1c(I)cc(I)c(C(=O)O)c1I | inactive | –
14 | CCCCCCCCCOCC1CO1 (stereo not given) | inactive | –
15 | FC(F)(F)/C(=N\OCC1OCCO1)c1ccc(Cl)cc1 | inactive | –
16 | CCCCCCCCC(=O)OCC | inactive | –
17 | CCCCOC(=O)C(C)OC(=O)CCC (stereo not given) | inactive | –
18 | CCCCCCCCCCCCCC(=O)OC | inactive | –
19 | Nc1ccc(S(=O)(=O)NC(=O)c2ccccc2)cc1 | – | -0.0907% [at 18.6 µM]
20 | CC1=CC[C@H](CC=O)C1(C)C | inactive | –

Row | SMILES | outcome | fluorescence, % of fluorescent control
21 | CCN1CN(CC)CN(CC)C1 | inactive | –
22 | CC(=O)c1ccc(OCC(=O)N2CCCCC2)cc1 | inactive | –
23 | COc1cc(C=O)ccc1OC(=O)C(C)C | inactive | –
24 | CCCCOC(=O)C(=O)OCCCC | inactive | –
25 | Cc1ccc2c(c1)c1c3n2CCNC3CCC1 (stereo not given) | inactive | –
26 | C=CCOc1cc(Cl)ccc1C(=O)NCCN(CC)CC | inactive | –
27 | CO[Si](CCCCl)(OC)OC | inactive | –
28 | C=COCCOCCOC=C | inactive | –
29 | CN[C@@H]1[C@@H](O)[C@@H](O[C@@H]2[C@H](O)[C@H](O[C@H]3OC(CN)=CC[C@H]3N)[C@@H](N)C[C@H]2N)OCC1(C)O (stereo not given in full) | inactive | –
30 | CCc1nccnc1C | inactive | –
31 | CC(C)(C)NCCO | inactive | –
32 | CCOC(=O)CC#N | inactive | –
33 | FC(F)(F)c1ccc(Cl)cc1Cl | inactive | –
34 | CC(=O)/C=C/c1ccco1 | inactive | –
35 | CCNC(=O)/C=C/c1cccc(Br)c1 | inactive | –
36 | CC(C)COC(=O)COc1ccc(Cl)cc1Cl | inactive | –
37 | COc1cc2c3cc1Oc1cc(ccc1O)C[C@@H]1c4c(cc(OC)c(O)c4Oc4ccc(cc4)C[C@@H]3N(C)CC2)CC[N+]1(C)C | inactive | –
38 | CCC(C)(C)C1CCC(=O)CC1 | inactive | –
39 | Nc1ccnc(=O)[nH]1 | inactive | –
40 | O=C1OC(=O)c2ccccc21 | inactive | –
